Screens deposited in PubChem by National Center for Advancing Translational Sciences (NCATS).
Hits are enriched below; roughly 3.6% of the tested compounds scored in any of these assays.
Abeta rescue: restores growth of yeast expressing A-beta42 peptide; yeast expressing A-beta42, growth rescue, OD600, 48 h; response scale: 0% DMSO, 100% iron-clioquinol control; Potency, µM (doses to about 46.1 µM), most hits filed as activators; actives 0.063% (n = 410,000); AID 1347071; also: nearly all actives have a fitted effect of over 55% in size
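Yeast growth medium received pinned compounds, then yeast cells expressing toxic A-beta were added; plates incubated at 30 C for 48 hr. Growth read as absorbance at 600 nm, normalized to DMSO and equimolar FeCl3 plus clioquinol controls.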
ClpP mod: qHTS Assay for Activators of ClpP; actives 1.9% (n = 340,000); AID 651965, 2013; Potency, µM (doses to about 57.5 µM), without a hit: at the highest dose activity change, negative = active; purified B. subtilis ClpP, FRET peptide cleavage, 20 min; active = well fitted falling curve with a large enough effect; inconclusive = small, poorly fitted or top-dose-only effect; inactive = no such curve, though single readings can be large or run the other way; also: the source files actives as falling curves though it sought activators and does not explain the sign; nearly all actives have a fitted effect of over 65% in size
Target sequence (P80244 whole entry, looked up): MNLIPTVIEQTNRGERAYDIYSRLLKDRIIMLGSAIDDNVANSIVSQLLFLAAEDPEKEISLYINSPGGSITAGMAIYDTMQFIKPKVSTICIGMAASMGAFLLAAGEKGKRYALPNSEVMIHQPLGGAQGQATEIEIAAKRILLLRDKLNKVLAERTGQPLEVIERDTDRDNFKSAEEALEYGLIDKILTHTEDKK
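Purified B. subtilis ClpP, 10 microg/mL final in Tris/HCl pH8 with KCl, BSA, glycerol and Tween-20, cleaved an Abz/nitrotyrosine-quenched decapeptide. Fluorescence (ex 320, em 430) was read at 0 and 20 min at room temperature. Delta was normalized to 5.8 microM ADEP and DMSO/no-enzyme controls.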
TDP-43 yeast inh: inhibitors of TDP-43 toxicity in yeast. actives 1.8% (n = 410,000). TDP-43 expressing yeast growth rescue, BacTiter-Glo, 24 h. Potency, µM (doses to about 46.1 µM), inactives show at the top dose growth rescue (activation), usual class: activators; also: % of control where 0% means no effect; nearly all actives have a fitted effect of over 50% in size
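In this qHTS, compounds that restore growth of yeast expressing TDP-43 appear as activators. Cells (OD600=0.02, galactose medium, raffinose-pregrown) are incubated with compound 24 hr at 30 deg C and growth is quantified by BacTiter-Glo.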
aSyn yeast inh: inhibitors of alpha-synuclein toxicity in yeast | Yeast expressing alpha-synuclein, growth rescue, BacTiter-Glo, 24 h | Potency, µM (top dose mostly 46.1 µM), inactives show at the top dose growth rescue (activation), actives largely listed as activators | actives 0.14% (n = 370,000); also: % of control where 0% means no effect; nearly all actives have a fitted effect of over 65% in size
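Readout is rescue of growth in alpha-synuclein-expressing yeast, so inhibitors of toxicity appear as activators. Growth after 24 hr at 30 deg C in galactose medium is quantified by luminescence.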
FUS suppressor: suppressors of FUS proteinopathy in yeast | S. cerevisiae FUS-expressing, growth rescue, OD600, 24 h | Potency, µM (series often up to 76.6 µM), most hits filed as activators | actives 0.24% (n = 390,000);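 also: plate controls were DMSO vehicle for no effect and reference control for full effect; nearly all actives have a fitted effect of over 55% in size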
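Toxicity suppression screen in FUS-yeast. Cells induced with 2% galactose, starting OD 0.005, treated 24hr at 30C with compounds at multiple final concentrations; growth by OD600.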
Mm-Cpn inhibitor: blocks the Methanococcus maripaludis chaperonin Mm-Cpn. Potency, µM (titrated, usually from 76.9 µM), inactives show at the highest dose activity, negative = inhibition, hits mostly inhibitors. actives 0.031% (n = 330,000). purified Mm-Cpn ATPase, ADP Transcreener TR-FRET. AID 504842; also: % is scaled to controls: 0 for no effect and ±100 for the full control effect; nearly all actives have a fitted effect of over 80% in size
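ATPase turnover read by TR-FRET ADP competition (Eu cryptate antibody/ADP-d2, 665/590 nm): 10uM ATP final, 25nM Mm-CPN final, 30 min 37degC after 10-min compound preincubation, pH 7.4 Tris/KCl/MgCl2/DTT buffer.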
Numbers without * were called inactive. Unless noted, calls follow the shape of the dose curve; as a rule, active = well fitted curve in the direction sought with a large enough effect; inconclusive = small, poorly fitted or top-dose-only effect, or another doubt; inactive = no such curve, though single readings can be large; an effect the other way counts as inactive or inconclusive. Potency is read from the fitted curve at half-maximal effect.

O=C(c1ccco1)N1CCN(CC(O)Cn2c3ccccc3c3ccccc32)CC1 (stereo not given) was read as Abeta rescue inactive, ClpP mod 28.2µM*, TDP-43 yeast inh -1.0%, aSyn yeast inh 12.9%, FUS suppressor inactive and Mm-Cpn inhibitor -12.3%.
Cc1ccn2c(Nc3ccc4c(c3)OCCO4)c(-c3ccccc3O)nc2c1 was read as Abeta rescue inactive, ClpP mod -26.7%, TDP-43 yeast inh 12.1% and FUS suppressor inactive.
Screening CCc1ccc2nc(N3CCN(C(=O)c4ccccc4)CC3)sc2c1 returned Abeta rescue inactive, ClpP mod -1.6%, TDP-43 yeast inh 11.2µM* and FUS suppressor inactive.
Screening CC(=O)Nc1ccc(-c2ccnc3c2CC(C(=O)Nc2ccc(C(C)C)cc2)O3)cc1 (stereo not given) returned Abeta rescue inactive, ClpP mod 4.5%, TDP-43 yeast inh 19.6%, aSyn yeast inh 10.6% and FUS suppressor inconclusive.
For CN(C(=O)COC(=O)c1ccccc1Nc1ccccc1)c1c(N)n(Cc2ccccc2)c(=O)[nH]c1=O the results were Abeta rescue inactive, TDP-43 yeast inh -21.6%, aSyn yeast inh -4.8%, FUS suppressor 35.5µM* and Mm-Cpn inhibitor -1.3%.
`Cc1ccc(-n2cc(C(=O)c3cc(Cl)ccc3O)cc(C#N)c2=O)cc1` gave Abeta rescue inactive, ClpP mod 77.3%, TDP-43 yeast inh 14.1µM*, aSyn yeast inh 0.4% and Mm-Cpn inhibitor -3.6%.
For c1nc(NCC2CCCC2)c2cc(-c3ccc4c(c3)OCO4)ccc2n1 the results were FUS suppressor inactive.
`CCCCCCCCNC(=O)/C(C#N)=C/c1ccc2c(c1)OCCO2` gave Abeta rescue inactive, ClpP mod 8.6%, TDP-43 yeast inh 6.3%, aSyn yeast inh 3.9%, FUS suppressor inactive and Mm-Cpn inhibitor -1.8%.
CCc1ccccc1Nc1ncnc2c1nc1n2CCCC1 was read as Abeta rescue inactive, ClpP mod -2.5%, TDP-43 yeast inh 19.2% and FUS suppressor inactive.
`CCOc1ccc(C2Nc3c(C)cccc3-c3cc(C)nn32)cc1` (stereo not given) gave Abeta rescue inconclusive, ClpP mod 3.5%, TDP-43 yeast inh 11.2µM* and FUS suppressor inactive.
`COc1ccc(-c2csc(NC(=O)Cc3ccccc3F)n2)c(OC)c1` gave Abeta rescue inactive, TDP-43 yeast inh 12.6µM*, aSyn yeast inh -7.4%, FUS suppressor inactive and Mm-Cpn inhibitor -17.9%.
Screening Cc1cccc2c(=O)n3c(cc12)-c1[nH]c2ccccc2c1CC3 returned Abeta rescue inactive, ClpP mod 14.1µM*, TDP-43 yeast inh 17.8% and aSyn yeast inh -0.6%.
`O=C(NCc1ccc2c(c1)CCN2C(=O)c1ccncc1)c1cccc(Cl)c1` gave Abeta rescue inactive, ClpP mod -0.2%, TDP-43 yeast inh 12.7% and FUS suppressor inactive.
Screening COc1ccc(C)c2sc(N3CCN(C(=O)c4cccc(F)c4)CC3)nc12 returned Abeta rescue inactive, ClpP mod -1.5%, TDP-43 yeast inh 18.7% and FUS suppressor inactive.
`COc1ccc(-c2nc3ccc(NC(=O)COC(C)=O)cc3c(=O)n2Cc2ccccc2)cc1COc1ccc(NC(C)=O)cc1` gave ClpP mod 106.6% and aSyn yeast inh 0.3%.
`COc1ccc(NC(=O)C(=O)NCC(=O)Nc2cc(OC)ccc2OC)cc1` gave Abeta rescue inactive, ClpP mod 10µM*, TDP-43 yeast inh -20.0%, aSyn yeast inh -0.8%, FUS suppressor inactive and Mm-Cpn inhibitor -6.9%.
For Cc1ccc(-n2nc(CO)c(C(=O)NC(C)c3ccccc3)n2)cc1C (stereo not given) the results were Abeta rescue inactive, ClpP mod 35.5µM*, TDP-43 yeast inh 4.0% and FUS suppressor inactive.
Screening O=C1O/C(=C/Br)CCC1c1cccc2ccccc12 (stereo not given) returned aSyn yeast inh -35.8%.
O=C(Nc1ccc(Cl)c(C(F)(F)F)c1)C(=O)N1CCCCC1 was read as Abeta rescue inactive, ClpP mod -2.0%, TDP-43 yeast inh 17.8µM*, aSyn yeast inh 9.7% and Mm-Cpn inhibitor -0.3%.
For Cc1c(C(=O)NCc2ccccc2)oc2c1-c1[nH]ncc1CC2 the results were Abeta rescue inactive, ClpP mod 25.1µM*, TDP-43 yeast inh 23.1% and FUS suppressor inactive.
For Cc1nc2ccc(S(=O)(=O)NCC(=O)NCc3ccccc3C)cc2s1 the results were FUS suppressor inactive.
For O=C(NCCCc1cnc[nH]1)NCCCN(Cc1ccc(Cl)cc1)c1ccc(Br)cn1 the results were ClpP mod 0.1% and aSyn yeast inh -9.4%.
`Cc1cc(-c2cc(-c3ccc(Cl)cc3)on2)nc(NC2CCCC2)n1` gave Abeta rescue inactive, ClpP mod 25.1µM*, TDP-43 yeast inh 10.9%, aSyn yeast inh 8.7%, FUS suppressor inactive and Mm-Cpn inhibitor 0.3%.
For COc1ccc(-c2cc(C(=O)O)c(C)o2)cc1OC the results were Abeta rescue inactive, ClpP mod -26.7%, TDP-43 yeast inh 20µM*, FUS suppressor inactive and Mm-Cpn inhibitor -0.2%.
For O=C(CCCCl)NC(=S)Nc1cc(C(F)(F)F)ccc1N1CCOCC1 the results were Abeta rescue inconclusive, ClpP mod 1.6%, TDP-43 yeast inh 12.6µM*, aSyn yeast inh 0.0%, FUS suppressor inactive and Mm-Cpn inhibitor 0.8%.
For CCOc1nc(Nc2ccc(OC)c(Cl)c2)nc(OCC)n1 the results were Abeta rescue inactive, ClpP mod -0.1%, TDP-43 yeast inh 14.1µM*, aSyn yeast inh 2.4%, FUS suppressor inactive and Mm-Cpn inhibitor -2.6%.
For COC(=O)NNC(=O)COc1ccc2ccccc2c1Br the results were Abeta rescue inactive, ClpP mod 25.1µM*, TDP-43 yeast inh inconclusive, aSyn yeast inh -0.1% and Mm-Cpn inhibitor -11.2%.
CCC(C)NC(=O)c1[nH]c2cc(OC)ccc2c1Sc1ccc(C)cc1 (stereo not given) was read as Abeta rescue inactive, ClpP mod 28.2µM*, TDP-43 yeast inh 10.1% and FUS suppressor inactive.
`CC(C)C(NC(=O)CN1C(=O)c2cccc3cccc1c23)C(C)C` gave Abeta rescue inactive, ClpP mod inconclusive, TDP-43 yeast inh 15.0%, aSyn yeast inh 0.2%, FUS suppressor inactive and Mm-Cpn inhibitor 0.8%.
